QS inhibitor – inhibitors of bacterial quorum sensing in S. aureus; S. aureus RN6390 RNAIII-GFP reporter, AIP-induced, flow cytometry 3 h; inhibition, % at 2 µM; actives 0.3% (n = 24,000);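 active = share of bacteria positive for the green fluorescent reporter and its mean brightness both inhibited by 50% or more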
VLA-4 antagonist – blocks LDV-FITC ligand binding to Mn2+-activated human VLA-4 integrin; actives 0.2% (n = 24,000); inhibition, % at 10 µM (by protocol); Jurkat cells, LDV-FITC binding with Mn2+, flow cytometry; 100% = Mn2+-driven binding gain fully reversed;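 active = inhibition above 50%; inconclusive = compound itself fluorescent, judged against control cell fluorescence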
Target sequence (P13612 whole entry, looked up): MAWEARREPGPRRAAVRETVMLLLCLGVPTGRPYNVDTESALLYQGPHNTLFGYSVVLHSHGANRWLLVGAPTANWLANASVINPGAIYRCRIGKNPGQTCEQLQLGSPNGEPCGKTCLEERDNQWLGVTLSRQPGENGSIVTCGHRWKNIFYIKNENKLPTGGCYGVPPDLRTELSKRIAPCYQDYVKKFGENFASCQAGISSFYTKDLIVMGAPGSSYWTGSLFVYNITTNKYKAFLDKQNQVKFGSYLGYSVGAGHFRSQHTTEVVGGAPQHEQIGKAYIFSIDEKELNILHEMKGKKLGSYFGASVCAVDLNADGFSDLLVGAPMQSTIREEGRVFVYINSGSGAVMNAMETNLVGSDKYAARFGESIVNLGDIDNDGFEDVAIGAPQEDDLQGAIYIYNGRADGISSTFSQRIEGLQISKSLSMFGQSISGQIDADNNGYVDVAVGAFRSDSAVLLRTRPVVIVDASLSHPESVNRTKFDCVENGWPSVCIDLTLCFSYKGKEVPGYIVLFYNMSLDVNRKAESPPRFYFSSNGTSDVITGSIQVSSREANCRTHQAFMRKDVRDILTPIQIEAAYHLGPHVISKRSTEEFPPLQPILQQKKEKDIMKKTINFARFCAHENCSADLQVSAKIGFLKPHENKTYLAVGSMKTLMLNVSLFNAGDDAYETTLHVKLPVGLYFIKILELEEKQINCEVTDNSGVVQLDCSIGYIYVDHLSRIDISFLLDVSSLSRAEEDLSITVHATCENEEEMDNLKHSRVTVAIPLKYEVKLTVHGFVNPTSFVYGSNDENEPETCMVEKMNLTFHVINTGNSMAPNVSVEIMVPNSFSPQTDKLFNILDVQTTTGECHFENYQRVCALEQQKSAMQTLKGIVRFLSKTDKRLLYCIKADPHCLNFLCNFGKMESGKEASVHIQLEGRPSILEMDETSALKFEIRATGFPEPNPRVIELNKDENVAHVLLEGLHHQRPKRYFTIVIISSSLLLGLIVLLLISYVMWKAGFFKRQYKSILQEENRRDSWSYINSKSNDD
Proteasome disasm – blocks ATP-dependent breakdown of the yeast 26S proteasome; anti-FLAG beads, GFP-proteasome disassembly, flow cytometry; inhibition of disassembly, % (no concentration beside the values); actives 0.2% (n = 24,000);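 active = inhibition of disassembly above about 33%, limit read from the data; inconclusive = likely self-fluorescent, control bead median signal at least 40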;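 note: higher percent means more bead fluorescence retained so stronger block of disassembly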
Autofluor Jurkat – compound fluoresces in Jurkat cells, VLA-4 screen interference; compound autofluorescence, flow cytometry; active compounds read high; 1 = vehicle-only cell background; fluorescence ratio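 (tested at 10 µM compound in the well)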; actives 0.61% (n = 24,000);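 active = fluorescence ratio above 2.44, which is 1 plus 3 SD of all ratios; inconclusive = signal too bright to measure linearly, ratio around 10 or more; inactive = fluorescence ratio below 2.44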;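 note: green fluorescence of cells measured with 488 nm excitation and 530 nm emission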
VLA-4 agonist – allosterically activates the human VLA-4 integrin; 24,000 tested, under 10 active; P13612; activation, % at 10 µM (by protocol); Jurkat cells, LDV-FITC binding, flow cytometry;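 active = fluorescent ligand binding to cells raised by more than 40% of the manganese-induced maximum; inconclusive = compound's own fluorescence above 85% of the ligand control signal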
Prostate diff – promotes differentiation of LNCaP prostate cells; flow cytometry side scatter, 4 d; side scatter shift, % at 10 µM; actives 0.56% (n = 24,000); AID 795;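 active = side scatter shift above 30%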;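 note: androgen-responsive LNCaP prostate cancer cells in charcoal-stripped serum medium; higher shift means more granular cells and more differentiation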
A number is an active result; . = inactive; ? = inconclusive; / = no result shown. In the library only some 1.8% were active in any assay of this set; here they are far more common.

SMILES	QS inhibitor	VLA-4 antagonist	Proteasome disasm	Autofluor Jurkat	VLA-4 agonist	Prostate diff
Cc1oc(-c2ccc(Cl)cc2)nc1CN1CCC(C(=O)NCCCN2CCOCC2)CC1	.	.	.	.	.	63
O=C1c2ccccc2-c2nc3ncnn3c(-c3ccccc3Cl)c21	.	?	.	3.7	?	.
CCOC(=O)NC(CC(=O)O)c1ccc(OCC)cc1 (stereo not given)	.	.	.	.	.	.
CCOc1ccccc1C(=O)N1CCN=C1SCc1cccnc1	.	?	.	.	?	.
O=c1c[n+]([O-])c2ccccc2n1OCc1ccccn1	.	?	.	.	?	.
Cc1nc(SCC(=O)c2c[nH]c3ccccc23)n[nH]1	.	?	.	3.39	?	.
CCC(=O)Nc1ccc(S(=O)(=O)N2CCc3ccccc3C2)cc1	.	.	.	.	.	.
O=C(Nc1ccc(Br)cc1F)c1sccc1-n1cccc1	.	.	.	.	.	.
Cc1cc(C)nc(N2CCC(C(=O)Nc3ccc(Oc4ccccc4)cc3)CC2)n1	.	.	.	.	.	33.0
CC1CCCCN1CCNC(=O)c1ccc2c(=O)n(CCc3ccccc3)c(=O)[nH]c2c1 (stereo not given)	.	.	.	.	.	48.0
COC(=O)CC1C(=O)NCCN1C(=O)NC1CCCCC1 (stereo not given)	.	.	.	.	.	.
CCN(CCNC(=O)C1CCN(Cc2nc(-c3ccc(Cl)cc3)oc2C)CC1)c1ccccc1	.	?	.	.	?	66
Cc1oc(-c2cccc(Cl)c2)nc1CN1CCCC(C(=O)NCCCN2CCOCC2)C1 (stereo not given)	.	.	.	.	.	.
COC(=O)c1ccc(CSc2nc3c(cnn3-c3ccc(Cl)cc3)c(=O)[nH]2)o1	71	?	.	.	?	.
CCCOc1ccc(C(CC(=O)O)NC(=O)c2ccc3c(c2)OCO3)cc1 (stereo not given)	.	88.0	.	.	.	.
Cc1ccc(C)c(N2CCN(S(=O)(=O)c3c(C)noc3/C=C/N(C)C)CC2)c1	.	?	49	.	.	.
CCOC(=O)Cn1c(=O)oc2cc(S(=O)(=O)NCc3ccccn3)ccc21	.	?	.	3.6	?	.
Cc1ccc(C)c(N2CCN(C(=O)CN(C)S(=O)(=O)c3cnc[nH]3)CC2)c1	.	.	.	.	.	.
O=C1CSC(=Nc2ccccc2)N1	.	/	/	/	/	/
O=C(Cn1nc(-c2ccc3c(c2)OCCO3)ccc1=O)Nc1ccc(N2CCOCC2)cc1	.	96.0	.	.	.	.
CCOC(=O)Cn1c(=O)oc2cc(S(=O)(=O)N3CCCC(C(=O)OCC)C3)ccc21 (stereo not given)	.	?	.	3.1	?	.
CC(C)n1c(=NC(=O)c2ccco2)c(C#N)cc2c(=O)n3ccccc3cc21	.	.	.	.	.	.
Cc1ccc(NC(=O)C2CCCN(S(=O)(=O)c3cccs3)C2)cc1 (stereo not given)	.	68	.	.	.	.
CCOC(=O)Cn1c(=O)oc2cc(S(=O)(=O)Nc3c(C)cc(C)cc3C)ccc21	.	?	.	6	?	.
N#Cc1nc(COc2ccccc2F)oc1NCc1ccc(F)cc1	.	.	.	.	.	.
SMILES	QS inhibitor	VLA-4 antagonist	Proteasome disasm	Autofluor Jurkat	VLA-4 agonist	Prostate diff
COC(=O)c1ccc(CSc2nc3ccccc3c(=O)n2Cc2ccco2)o1	.	.	.	.	.	.
Cc1nnc(SCc2nc3ccccc3s2)n1-c1ccccc1	.	?	?	2.8	?	.
Cc1ccc(-c2noc(CCC(=O)NC3CCN(Cc4ccccc4)CC3)n2)cc1	.	?	.	.	?	32.0
COc1ccc(-c2cc(C(F)(F)F)nc(N3CCN(C)CC3)n2)cc1	.	.	.	.	.	43
COc1ccccc1Cn1c(-c2ccco2)nc2nc3ccccc3nc21	.	?	.	2.61	?	.
CCc1ccc(-c2nc(CN3CCC(C(=O)NCCN(CC)c4ccccc4)CC3)c(C)o2)cc1	.	?	.	.	?	32
COc1ccc(N(CC(=O)N2CC=C(c3ccccc3)CC2)S(=O)(=O)c2c(C)noc2C)cc1	.	.	.	.	.	.
COc1ccc2nc(NC(=O)C3CCCN(S(=O)(=O)c4cccc5nonc45)C3)sc2c1 (stereo not given)	.	?	.	2.57	?	.
CC(C)(C)OC(=O)N1CC=C2C(C#N)=C(N)C(C#N)(C#N)C(c3cccs3)C2C1 (stereo not given)	.	?	.	.	?	.
CCCCCn1c(=O)[nH]c2cc(C(=O)NCCCN3CCC(C)CC3)ccc2c1=O	.	.	.	.	.	.
Clc1cccc(N2CCN(Cc3nc(-c4ccccc4)no3)CC2)c1	.	.	.	.	.	.
COc1cccc2sc(Nc3nnc(-c4ccc(F)cc4)o3)nc12	/	90	/	.	.	/
COc1ccc(Cn2c(C)nc3c(c2=O)c2nc4ccccc4nc2n3Cc2ccco2)cc1	.	.	.	.	.	58.0
CCOC(=O)c1c(C)oc2c1c(/C=N/c1ccccn1)c(O)c1ccccc12	.	?	?	8.9	?	.
CCc1ccc(NC(=O)NCCN2CCc3ccccc3C2)cc1	.	.	.	.	.	34.0
CCCCCC#CCC#CCC#CCC#CCCCC(=O)O	.	.	.	.	.	.
O=C1CC(N2CCN(c3ccc(F)cc3)CC2)C(=O)N1Cc1ccc(N2CCCC2=O)cc1 (stereo not given)	.	/	/	/	/	/
CCOC(=O)Cn1c(=O)oc2cc(S(=O)(=O)NCc3cccs3)ccc21	.	?	.	.	?	.
COc1ccc(-c2cc(C(F)(F)F)nc(N3CCCCCC3)n2)cc1	.	.	.	.	.	.
CC(C)Cc1cc(C(=O)Nc2sc3c(c2C#N)CCCC3)no1	55	.	.	.	.	.
COc1ccc(Cl)cc1-n1c(=S)sc2c(=O)[nH]c(SCC(=O)NCC3CCCO3)nc21 (stereo not given)	.	.	.	.	.	.
CCCN1Cc2cccc(C(=O)Nc3ccc(CN4CCCC4)cc3)c2C1=O	.	.	102	.	.	.
Clc1ccc(C2=Nn3c(nnc3-c3n[nH]c4c3CCC4)SC2)cc1Cl	.	.	.	.	.	.
COc1ccccc1N1CCN(C(=O)c2sc3nc(-c4ccccc4)cn3c2C)CC1	.	?	.	3.2	?	.
CCc1ccccc1S(=O)(=O)Cc1ccc(C(=O)N2CCN(c3ccccn3)CC2)o1	.	?	.	.	?	.
CCCN1Cc2cccc(C(=O)Nc3ccc(OC)c(OC)c3)c2C1=O	.	.	.	.	.	.
CCOC(=O)CSc1cn2c(n1)CCC2	.	.	.	.	.	.
COC(=O)c1ccc2c(c1)NC(=O)C(N1CCCC1)S2 (stereo not given)	.	?	.	4.98	?	.
O=c1c[n+]([O-])c2ccccc2n1OCc1c(F)cccc1F	.	?	.	3.1	?	.
